Compounds with a hit are over-represented: about 3.3% of the library has one in this group of screens.
UHRF1 MBD2 ctr – UHRF1 methyl-DNA binding inhibition | UHRF1 binding to methylated oligo, TR-FRET | AID 687016 | 370,000 tested, 0.75% active | Q96T88 | inhibition, % at 4.4 µM; in the data active means inhibition above about 21%;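 further: UHRF1 SRA domain binding a hemimethylated CpG hairpin DNA probe; 0% = median of test compound wells and 100% = reference inhibitor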
Target sequence (Q96T88 whole entry, looked up, the tested form may be a part): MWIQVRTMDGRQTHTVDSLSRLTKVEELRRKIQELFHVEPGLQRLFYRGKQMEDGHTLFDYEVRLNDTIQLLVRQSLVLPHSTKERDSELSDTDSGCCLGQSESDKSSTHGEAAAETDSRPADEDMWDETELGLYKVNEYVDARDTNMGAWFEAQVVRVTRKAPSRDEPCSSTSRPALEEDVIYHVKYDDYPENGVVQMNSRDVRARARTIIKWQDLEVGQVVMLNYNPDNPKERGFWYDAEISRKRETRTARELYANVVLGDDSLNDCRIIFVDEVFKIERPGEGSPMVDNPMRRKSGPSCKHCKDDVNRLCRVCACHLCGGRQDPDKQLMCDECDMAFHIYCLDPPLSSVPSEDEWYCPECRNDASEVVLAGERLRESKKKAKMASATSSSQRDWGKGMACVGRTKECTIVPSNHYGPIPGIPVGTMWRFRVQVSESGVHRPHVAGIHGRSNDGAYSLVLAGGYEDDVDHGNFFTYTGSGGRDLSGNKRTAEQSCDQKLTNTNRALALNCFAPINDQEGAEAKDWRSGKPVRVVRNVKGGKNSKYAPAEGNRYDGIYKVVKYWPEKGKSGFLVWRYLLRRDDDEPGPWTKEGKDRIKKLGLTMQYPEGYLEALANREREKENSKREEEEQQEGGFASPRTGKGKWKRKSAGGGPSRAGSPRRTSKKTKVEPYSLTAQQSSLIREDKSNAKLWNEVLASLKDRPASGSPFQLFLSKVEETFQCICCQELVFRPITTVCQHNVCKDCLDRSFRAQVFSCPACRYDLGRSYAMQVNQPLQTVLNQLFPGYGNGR
PRMT1 FP inh – inhibitors of human PRMT1; recombinant PRMT1, activity-based probe fluorescence polarization; inhibition, % at 2.79 µM; 370,000 tested, 1.3% active; AID 652257;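 active means inhibition above about 21% made by adding two undisclosed values, limit read from the data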
PfG6PD inh – PfG6PD (Plasmodium falciparum) enzyme inhibition; PfGluPho enzyme, NADPH resazurin-diaphorase fluorescence; inhibition, % at 20 µM; 350,000 tested, 0.78% active;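 active means inhibition reaching at least a set limit at 20 µM in the primary screen, cut at about 59% in these data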;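 further: 0% = DMSO wells with substrate and 100% = DMSO wells lacking glucose-6-phosphate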
MBD2 inh – inhibitors of human MBD2 binding to methylated oligonucleotide | inhibition, % at 4.4 µM | 370,000 tested, 0.31% active | TR-FRET; in the data active means inhibition above about 13%
PfM18AAP inh-1 – PfM18AAP enzyme inhibition; recombinant PfM18AAP, H-Glu-NHMec fluorogenic cleavage; inhibition, % at 7.35 µM; 290,000 tested, 1.2% active;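 active means inhibition above the campaign mean inhibition over all tested compounds plus 3 SD, cut at about 28% in these data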;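 further: 0% = plate median of test compound wells and 100% = 2 mM ZnCl2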
PfM18AAP inh-2 – PfM18AAP inhibition, confirmation. 2,400 tested, 28% active. inhibition, % at 7.35 µM. AID 2170. recombinant PfM18AAP, H-Glu-NHMec fluorogenic cleavage. shares compounds with PfM18AAP inh-1;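 active means mean inhibition over replicate wells above the hit cutoff set for the earlier primary screen, cut at about 29% in these data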;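 further: 0% = median of test compound wells and 100% = 2 mM ZnCl2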
CTSL1 confirm – Cathepsin L (human) inhibition, confirmation; shares compounds with PfM18AAP inh-1; purified cathepsin L1, Z-Leu-Arg-MCA fluorescence; inhibition, % at 5.96 µM; 2,400 tested, under 10 active;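 active means average inhibition across replicates above the hit cutoff set in the earlier primary screen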;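 further: 0% = median of test compound wells and 100% = Z-Phe-Ala-diazomethylketone 1 µM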
The depositor's hits bear a star; / = no result shown; ! = not active in a repeat.

SMILES | UHRF1 MBD2 ctr | PRMT1 FP inh | PfG6PD inh | MBD2 inh | PfM18AAP inh-1 | PfM18AAP inh-2 | CTSL1 confirm
Nc1cc(=O)[nH]c(SCC(=O)Nc2ccccc2Sc2ccc(Cl)cc2)n1 | -1 | 2 | 50 | -1 | 5 | / | /
CCOc1ccc(NC(=S)c2ccc3ccccc3n2)cc1 | 4 | 14 | 47 | 7 | 41* | -30 | -5
CCNC(=S)NNC(=O)CSc1nc2ccccc2n1C | -4 | 3 | -5 | 2 | 32* | 2 | -1
CCOC(=O)C(=O)N(C)c1c(CC)nc2c(OCCC3CCCCC3)cccn12 | 0 | 3 | / | -3 | / | / | /
O=C(CCc1ccccc1)N[C@H]1[C@H](O)CCC[C@]12C(=O)N(Cc1ccccc1)c1ccccc12 | 3 | 4 | / | 2 | / | / | /
CN(C)/C=C1\NC(=S)N(c2ccc(Cl)cc2)C1=O | 0 | -1 | 45 | -4 | 67* | 44* | 2
CC(=O)Oc1cc(O)c2c(c1)OC(c1ccc(OC(C)=O)c(OC(C)=O)c1)C(OC(C)=O)C2=O (stereo not drawn) | -3 | 1 | -50 | -2 | 54* | 31* | -21
NS(=O)(=O)c1ccc(NNC(=O)c2cccs2)cc1 | 2 | 13 | -9 | 4 | 55* | 36* | 2
CCN(CC)c1ccc(-n2c(C)cc(C=O)c2C)cc1 | -7 | -2 | 11 | -3 | 33* | -47 | 0
Nc1ccc(C(=O)O)c(O)c1 | -2 | 16 | 28 | 1 | 33*! | -23 | -1
O=[N+]([O-])c1ccc(-c2ccn[nH]2)o1 | -6 | 0 | -4 | -3 | 40* | -44 | -9
COc1cc(/C=C/c2cc(C(=O)O)c3ccccc3n2)cc(OC)c1O | -2 | 1 | 27 | -2 | 51* | 18 | 2
COc1ccc(CNS(=O)(=O)c2ccccc2Br)c(OC)c1 | -3 | -2 | / | 2 | / | / | /
CC(=O)C1=C(c2ccccc2)NC(=O)NC1c1ccc(O)c(O)c1 (stereo not drawn) | 7 | 2 | 17 | -4 | 77* | 71* | -6
COc1cc(C(=O)O/N=C(\N)c2ccncc2)cc(OC)c1OC | 1 | 0 | -13 | -3 | 6 | / | /
COc1ccc(OC)c(/C(C)=N/Nc2ccc(C(=O)O)cc2)c1 | -2 | 4 | -8 | -4 | 27 | / | /
C=C(C)[C@@H]1CC2=C(OC)C(CC=C(C)C)(CC=C(C)C)C(=O)C(C(=O)c3ccccc3)=C2O1 | -1 | 2 | / | -3 | / | / | /
O=C1C[C@@H](c2ccccc2)N=C2N(CC3CC3)C/C(=C/c3ccccc3)N12 | -3 | -1 | / | 4 | / | / | /
S=C(N/N=C/c1ccccc1)N1CCOCC1 | -2 | -1 | 27 | 0 | 34* | -40 | 35*
CCN1CCc2c(sc(NC(=S)NC(=O)c3ccco3)c2C(N)=O)C1 | 2 | 15 | 50 | -4 | 33* | -14 | 0
CCOC(=O)CN1NC2(CCCC(C)C2)NC1=S (stereo not drawn) | -1 | 14 | 20 | 0 | 43* | -52 | -1
COc1cc(C(=O)NCCNC(=O)c2cnccn2)cc(OC)c1OC | 0 | 1 | 12 | 0 | -1 | / | /
COC(=O)N1CCCC1c1cccc2[nH]cc(C)c12 (stereo not drawn) | -3 | 3 | / | -4 | / | / | /
C/C(=N\Nc1nc(N)cc(Cl)n1)c1cccc([N+](=O)[O-])c1 | 0 | 3 | 19 | 4 | 34* | -45 | 3
Cc1ccc(S(=O)(=O)Nc2ccc(N3CCOCC3)cc2)cc1 | -1 | -3 | 10 | -1 | 11 | / | /
SMILES | UHRF1 MBD2 ctr | PRMT1 FP inh | PfG6PD inh | MBD2 inh | PfM18AAP inh-1 | PfM18AAP inh-2 | CTSL1 confirm
CCN(CCCNC(=O)CN1C(=O)COc2ccccc21)c1ccccc1 | -1 | 3 | -6 | -4 | 8 | / | /
O=C(/C=C/c1ccc(Br)cc1)c1ccc(NC(=O)c2ccco2)cc1 | 0 | -3 | 11 | -4 | 5 | / | /
CC1(C(=O)CSc2ncn[nH]2)CCC(=O)O1 (stereo not drawn) | / | / | / | / | 58* | 70* | -2
O=C(CSc1ccc2ccccc2c1)Nn1cnnc1 | -5 | -5 | -16 | -5 | 65* | 51* | 0
O=C(Nc1ccc2c(c1)OCCO2)Nc1ccc2c(c1)OCO2 | 1 | 1 | 25 | 2 | 0 | / | /
CN1C(=O)c2cc(NS(=O)(=O)c3cccc(F)c3)ccc2OC[C@@H]2O[C@H](CC(=O)O)CC[C@H]21 | -1 | -9 | / | 1 | / | / | /
COC(=O)[C@H](CC(C)C)N(CCc1cn(CC2CCCCC2)nn1)S(=O)(=O)c1ccc(F)cc1Br | 2 | 0 | / | 5 | / | / | /
COc1ccc(/C=N/Nc2nonc2N)cc1 | -4 | 0 | -2 | -6 | 32* | -30 | -2
Cc1cc(C)c(S(=O)(=O)Nc2ccc(O)c(Sc3ncn[nH]3)c2)cc1C | 2 | 1 | 32 | 1 | 52* | 22 | 2
O=C1/C(=C/c2cccnc2)SC(=S)N1Nc1ccccc1 | 1 | -1 | -7 | 5 | 37* | 20 | 4
CCOc1ccccc1/C=N/Nc1nc2c(N)ncnc2n1[C@H]1O[C@@H](CO)[C@H](O)[C@@H]1O | 4 | 6 | -9 | -2 | 36* | -25 | 4
COc1c(Cl)cc(C(=O)NN)cc1Cl | -2 | 0 | -7 | 5 | 3 | / | /
O=C(NNc1ccc(Cl)cc1)c1cccs1 | -2 | 8 | 22 | 2 | 44* | 25 | -1
CCCn1cnc2c(=S)nc(N)[nH]c21 | 2 | 4 | 53 | -1 | 57* | -20 | 3
Cc1sc(NC(=O)C2CCCCC2C(=O)O)c(C(N)=O)c1C (stereo not drawn) | 3 | 4 | 3 | -1 | 36* | -56 | -1
CCOC(=O)CN1NC2(CCC(C)CC2)NC1=S (stereo not drawn) | 0 | 15 | 21 | -3 | 43* | -48 | -3
CC(=O)Nc1ccc(-n2cnnn2)cc1 | 0 | -3 | -5 | -7 | 1 | / | /
COc1cccc(C(=O)N[C@@H](Cc2cccnc2)C(=O)N2CCC[C@H]2C(=O)NCCc2ccccc2Cl)c1 | 0 | -4 | / | -4 | / | / | /
Cc1csc(/C(=N/OC(=O)c2ccco2)C(N)=O)n1 | 5 | -2 | -9 | 3 | 51* | 9 | -5
CC1=CCC2C(=O)N(c3cccc(C(=O)Nc4ccccc4Cl)c3)C(=O)C2C1 (stereo not drawn) | -1 | 1 | -18 | -1 | -1 | / | /
CCc1c(-c2cccc(F)c2)ncn1CCc1ccccc1OC | 4 | 8 | / | 1 | / | / | /
CC1CCN(C(=O)c2ncn3c2C(=O)N[C@H](C)C3)CC1 | 1 | -4 | / | -4 | / | / | /
COC(=O)c1cc(C2(c3c[nH]c4ccccc34)CCN(C(=O)OC(C)(C)C)CC2)n2ccccc12 | -2 | -2 | / | -1 | / | / | /
